This is an account of results in PubChem BioAssay.

Active and inactive are the calls of the source.

Assay [1] in a line: small molecules captured by biotinylated probe aFSTL3 – biochemical, small-molecule microarray, fluorescence 635/667, stem cell growth factor project, primary screen (AID 1064).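 Further: measures binding of the biotinylated anti-FSTL3 antibody to printed compounds.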 The note with it: higher = more signal.
Assay [2] in a line: binders from COS7 lysate, DM2A8 probe, primary screen, torsin A project, cell lysate, small-molecule microarray, fluorescence 635/667 (AID 1065). The note with it: higher = more signal, COS7 lysate expressing mutant human TOR1A.
Assay [3] can be described thus: small molecules captured by biotinylated probe aFGF2 – biochemical, small-molecule microarray, fluorescence 635/667, stem cell growth factor project, primary screen (AID 1067).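 Further: measures binding of biotinylated aFGF2 protein to printed compounds on slides; z-score merges feature fluorescence and signal-to-noise across triplicate slides.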 The note with it: higher = more signal.
A short description of assay [4]: small molecules captured by biotinylated probe aFGF10 – biochemical, small-molecule microarray, fluorescence 635/667, stem cell growth factor project, primary screen (AID 1071).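 Further: score merges 667 nm spot intensity and signal to noise from triplicate slides.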 The note with it: higher = more signal.
Assay [5] deals with Neurogenic locus notch homolog protein 2 (Homo sapiens) (UniProt Q04721). As to the kind of experiment: small molecules binding Notch2 protein – biochemical, small-molecule microarray, 635 nm fluorescence, stem cell growth factors, primary screen (AID 1073). The note with it: higher = more signal.
Assay [6] deals with Pro-neuregulin-1, membrane-bound isoform (Homo sapiens) (UniProt Q02297). As to the kind of experiment: small molecules binding neuregulin-1 protein – biochemical, small-molecule microarray, fluorescence 635/667, psychiatric disease protein project, primary screen (AID 1075).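 Further: score combines 667 nm spot fluorescence with signal to noise.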 The note with it: NRG1 binding, 635 nm fluorescence, higher = more signal.
Assay [7] has as its system Neuregulin-1 EGF-like domain. As to the kind of experiment: small molecules binding NRG1 EGF domain – biochemical, small-molecule microarray, 635 nm fluorescence, primary screen (AID 1081).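 Further: binding of the protein to compounds printed on small-molecule microarray slides.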 The note with it: higher = more signal.
Assay [8] can be described thus: FRG1 expression reporter modulators in myotubes – cell-based, C2C12 myotubes, firefly/Renilla luciferase, luminescence, FRG1 inhibition for FSHD, primary screen (AID 1084). The note with it: FRG1 promoter luciferase, higher = more signal, called active from +8 up or from −8 down.
Assay [9] in a line: small molecules captured by biotinylated probe aFST – biochemical, small-molecule microarray, fluorescence 635/667, stem cell growth factor project, primary screen (AID 1086).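 Further: score merges 667 nm fluorescence with signal-to-noise of each printed compound spot.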 The note with it: higher = more signal.
Assay [10] in a line: binders of probe aHhip on microarray, primary screen, stem cell growth factor project, biochemical, small-molecule microarray, fluorescence 635/667 (AID 1087).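 Further: score merges spot fluorescence at 667nm with spot signal to noise ratio.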 The note with it: higher = more signal.
In assay [11] the test system is PRMT1 (protein arginine N-methyltransferase 1). In words: small molecules binding arginine methyltransferase PRMT1 – biochemical, small-molecule microarray, 635 nm fluorescence, primary screen (AID 1088).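 Further: binding of Prmt1 protein to compounds spotted on small-molecule microarray slides.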 The note with it: higher = more signal.
The nature of assay [12]: growth effects on S. cerevisiae YJM789 – YJM789 clinical isolate, OD600, 24 h, basal, primary screen (AID 1089).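 Further: growth of clinical yeast isolate S. cerevisiae YJM 789 seeded 1000 cells per well; test concentration not given here.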 The note with it: higher = more signal, called active from +8 up or from −8 down.
Assay [13] in a line: S. pombe growth modifiers, basal conditions – strain 972, OD600, 24 h, no modulator, primary screen (AID 1090).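 Further: basal condition with compound alone and no growth modifier present; test concentration not given here.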 The note with it: S. pombe 972 growth, higher = more signal, called active from +8 up or from −8 down.
The nature of assay [14]: budding yeast growth modifiers under rapamycin – strain BY4716, OD600, 96 h, primary screen (AID 1091). Further: test concentration not given here. The note with it: S. cerevisiae BY4716 + rapamycin, higher = more signal, called active from +8 up or from −8 down.
In assay [15] the target is Torsin-1A-interacting protein 2 (Homo sapiens) (UniProt Q8NFQ8). As to the kind of experiment: small molecules binding lysate-expressed LULL1 – cell lysate, human LULL1 lysate, 635/667 nm fluorescence, primary screen (AID 1092).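 Further: probe is lysate of COS7 cells overexpressing human LULL1; score merges per-feature 667 nm fluorescence with signal-to-noise.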 The note with it: small-molecule microarray, hLULL1 lysate binding, 635 nm fluorescence; higher = more signal.
The nature of assay [16]: optical density change of DRC41 E. coli – strain DRC41, OD650, 24 h, E. coli filamentation project, primary screen (AID 1093).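 Further: MC1000 strain lacking acrAB efflux and sulA so SOS filamentation is blocked; test concentration not given here.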 The note with it: E. coli DRC41 growth, higher = more signal, called active from +8 up or from −8 down.
The nature of assay [17]: probe aLefty2 binding to arrayed compounds – biochemical, biotinylated probe, 635/667 nm fluorescence, primary screen (AID 1094).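 Further: score merges spot fluorescence near 667 nm with spot signal-to-noise ratio.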 The note with it: small-molecule microarray, higher = more signal.
The subject of assay [18] is Noggin (protein binding on small-molecule microarray). In words: small molecules binding Noggin protein – biochemical, 635/667 nm fluorescence, primary screen (AID 1095).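 Further: score merges 667 nm feature fluorescence with signal to noise over triplicate slides.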 The note with it: 635 nm fluorescence, higher = more signal.
Assay [19] deals with Neurogenic locus notch homolog protein 3 (Homo sapiens) (UniProt Q9UM47). In words: small molecules binding NOTCH3 protein – biochemical, 635/667 nm fluorescence, primary screen (AID 1096). The note with it: small-molecule microarray, 635 nm fluorescence, higher = more signal.
Assay [20] in a line: probe aEGFR binding to arrayed compounds – biochemical, biotinylated probe, 635/667 nm fluorescence, primary screen (AID 1097).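 Further: probe is a biotinylated anti-EGFR antibody binding compounds printed on slides; score combines fluorescence near 667 nm and signal to noise of each spot.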 The note with it: small-molecule microarray, higher = more signal.

Sequence of Neurogenic locus notch homolog protein 3 (Homo sapiens) (Q9UM47 whole entry, looked up): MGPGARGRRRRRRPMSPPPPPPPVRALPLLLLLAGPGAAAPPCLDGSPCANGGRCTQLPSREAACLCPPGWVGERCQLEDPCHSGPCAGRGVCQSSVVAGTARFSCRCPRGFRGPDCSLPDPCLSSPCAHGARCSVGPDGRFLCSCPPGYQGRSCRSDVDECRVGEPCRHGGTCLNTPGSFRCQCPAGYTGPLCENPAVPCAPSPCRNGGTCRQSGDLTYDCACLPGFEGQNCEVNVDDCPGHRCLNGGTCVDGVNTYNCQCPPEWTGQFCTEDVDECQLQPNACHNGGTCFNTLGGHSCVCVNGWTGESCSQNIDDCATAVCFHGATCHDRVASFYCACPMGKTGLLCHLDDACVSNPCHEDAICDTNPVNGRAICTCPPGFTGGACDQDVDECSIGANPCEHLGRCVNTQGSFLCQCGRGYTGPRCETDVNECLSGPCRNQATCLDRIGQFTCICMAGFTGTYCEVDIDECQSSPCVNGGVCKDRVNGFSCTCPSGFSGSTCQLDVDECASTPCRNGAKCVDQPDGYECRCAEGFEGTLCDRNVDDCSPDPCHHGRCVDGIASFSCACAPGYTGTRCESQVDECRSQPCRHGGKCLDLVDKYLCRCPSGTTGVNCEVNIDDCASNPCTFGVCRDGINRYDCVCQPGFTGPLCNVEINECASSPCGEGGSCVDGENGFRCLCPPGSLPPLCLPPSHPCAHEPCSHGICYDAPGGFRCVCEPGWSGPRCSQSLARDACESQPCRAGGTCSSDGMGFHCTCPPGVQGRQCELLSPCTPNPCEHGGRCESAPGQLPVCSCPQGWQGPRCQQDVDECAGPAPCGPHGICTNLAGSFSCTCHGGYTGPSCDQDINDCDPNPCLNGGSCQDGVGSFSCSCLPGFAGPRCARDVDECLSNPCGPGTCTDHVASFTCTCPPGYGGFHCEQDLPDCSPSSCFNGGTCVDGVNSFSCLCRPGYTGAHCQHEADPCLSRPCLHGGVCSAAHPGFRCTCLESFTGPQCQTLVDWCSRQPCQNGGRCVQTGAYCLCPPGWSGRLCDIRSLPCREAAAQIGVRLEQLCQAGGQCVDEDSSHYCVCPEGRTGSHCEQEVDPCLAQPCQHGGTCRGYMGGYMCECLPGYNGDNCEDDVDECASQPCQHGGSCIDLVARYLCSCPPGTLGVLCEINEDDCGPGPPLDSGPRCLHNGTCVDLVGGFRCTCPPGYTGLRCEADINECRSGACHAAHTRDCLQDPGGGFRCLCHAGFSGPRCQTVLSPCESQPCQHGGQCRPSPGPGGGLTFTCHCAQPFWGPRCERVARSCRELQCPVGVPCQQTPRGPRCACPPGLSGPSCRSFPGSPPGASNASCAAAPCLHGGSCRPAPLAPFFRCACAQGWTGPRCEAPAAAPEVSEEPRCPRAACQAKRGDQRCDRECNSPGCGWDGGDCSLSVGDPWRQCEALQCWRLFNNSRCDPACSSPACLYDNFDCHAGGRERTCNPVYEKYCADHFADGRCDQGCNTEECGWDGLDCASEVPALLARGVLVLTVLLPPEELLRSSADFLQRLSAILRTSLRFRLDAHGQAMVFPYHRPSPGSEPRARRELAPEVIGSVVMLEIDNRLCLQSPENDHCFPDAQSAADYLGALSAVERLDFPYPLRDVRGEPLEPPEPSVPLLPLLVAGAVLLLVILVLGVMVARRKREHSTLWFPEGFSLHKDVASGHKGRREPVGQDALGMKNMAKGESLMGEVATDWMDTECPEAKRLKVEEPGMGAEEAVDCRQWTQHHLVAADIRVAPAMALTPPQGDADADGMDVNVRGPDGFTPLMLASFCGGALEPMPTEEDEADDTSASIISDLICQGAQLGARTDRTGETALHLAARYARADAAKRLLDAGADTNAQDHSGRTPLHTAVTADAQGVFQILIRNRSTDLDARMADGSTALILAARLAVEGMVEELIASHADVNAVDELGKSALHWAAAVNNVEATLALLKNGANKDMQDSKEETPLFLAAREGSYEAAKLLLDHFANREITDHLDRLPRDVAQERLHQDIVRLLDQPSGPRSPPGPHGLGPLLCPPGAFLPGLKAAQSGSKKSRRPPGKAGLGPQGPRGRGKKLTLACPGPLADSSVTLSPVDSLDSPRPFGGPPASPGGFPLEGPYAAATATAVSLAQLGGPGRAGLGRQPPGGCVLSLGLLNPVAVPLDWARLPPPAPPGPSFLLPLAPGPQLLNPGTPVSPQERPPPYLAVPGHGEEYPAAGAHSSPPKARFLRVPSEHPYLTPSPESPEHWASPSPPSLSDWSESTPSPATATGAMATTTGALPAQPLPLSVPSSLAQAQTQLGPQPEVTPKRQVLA
Sequence of Pro-neuregulin-1, membrane-bound isoform (Homo sapiens) (Q02297 whole entry, looked up, the tested form may be a part, canonical isoform): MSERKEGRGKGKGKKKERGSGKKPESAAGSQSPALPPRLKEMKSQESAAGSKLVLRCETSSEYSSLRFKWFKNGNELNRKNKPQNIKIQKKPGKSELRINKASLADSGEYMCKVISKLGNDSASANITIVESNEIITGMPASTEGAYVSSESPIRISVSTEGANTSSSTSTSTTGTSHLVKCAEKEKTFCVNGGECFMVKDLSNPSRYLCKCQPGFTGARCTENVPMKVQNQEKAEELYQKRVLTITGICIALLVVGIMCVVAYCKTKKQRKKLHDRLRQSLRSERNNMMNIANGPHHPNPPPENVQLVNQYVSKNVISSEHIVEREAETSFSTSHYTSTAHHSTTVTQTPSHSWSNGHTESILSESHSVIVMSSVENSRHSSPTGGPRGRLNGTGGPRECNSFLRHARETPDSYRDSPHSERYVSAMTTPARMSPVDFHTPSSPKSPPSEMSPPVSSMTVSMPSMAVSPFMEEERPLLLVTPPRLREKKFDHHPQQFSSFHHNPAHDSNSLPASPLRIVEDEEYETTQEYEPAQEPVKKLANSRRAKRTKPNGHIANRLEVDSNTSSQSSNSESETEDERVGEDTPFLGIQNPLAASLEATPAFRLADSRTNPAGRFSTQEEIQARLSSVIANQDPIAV
Sequence of Torsin-1A-interacting protein 2 (Homo sapiens) (Q8NFQ8 whole entry, looked up): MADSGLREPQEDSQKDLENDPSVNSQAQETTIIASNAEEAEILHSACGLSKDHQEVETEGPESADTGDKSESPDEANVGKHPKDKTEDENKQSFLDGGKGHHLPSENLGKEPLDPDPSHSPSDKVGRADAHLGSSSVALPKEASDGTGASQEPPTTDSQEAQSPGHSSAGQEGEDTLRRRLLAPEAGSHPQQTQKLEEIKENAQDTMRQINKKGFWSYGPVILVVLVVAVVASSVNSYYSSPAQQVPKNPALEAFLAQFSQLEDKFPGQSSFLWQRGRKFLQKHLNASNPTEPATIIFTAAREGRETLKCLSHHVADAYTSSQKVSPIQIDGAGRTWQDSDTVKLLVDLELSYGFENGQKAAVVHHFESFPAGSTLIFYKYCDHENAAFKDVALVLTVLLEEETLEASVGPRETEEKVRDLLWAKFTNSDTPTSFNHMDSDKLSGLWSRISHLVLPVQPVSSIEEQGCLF

In the case of `O=C1CCCC=C1C(O)COCc1ccccc1` (stereo not given), the composite z-score in assay [1] was -0.356; in assay [2], 0.217; in assay [3] it was -0.214; in assay [4], 0.225; in assay [5], -0.263; in assay [6] it was -0.179. Moreover, the composite z-score was 0.332 in [7]; -0.302 in assay [9]; -0.194 in [10]; -0.544 in assay [11]; -0.395 in assay [15]; -0.212 in assay [17]. Besides, the composite z-score in assay [18] was 0.022; in assay [19], -0.256; in assay [20], -0.142. In addition, the z-score is 0.91 (inactive) in assay [8]; 0.249 (inactive) in [12]; -0.233 (inactive) in assay [13]; 0.456 (inactive) in [14]; 0.202 (inactive) in [16].
With `CO[C@H]1C[C@@H]2C[C@H](O)CC(CC(=O)O[C@@H](C=CCC(C)C)C[C@@H]3CC[C@H](C)[C@@H](C1)O3)O2`, the composite z-score in [1] is -0.479; in [2], 0.613; in [3], -0.0442; in assay [4], 0.365; in assay [5], 1.03; in assay [6] it was -0.33. The composite z-score was 0.661 in assay [7]; 0.36 in assay [9]; -0.226 in assay [10]; 1.54 in assay [11]; 1.82 in assay [15]; -0.158 in [17]. The composite z-score in [18] is 0.506; in assay [19], 1.06; in [20], -0.0458. In addition, the z-score in assay [8] was 0.0521 (inactive); in assay [12], -0.124 (inactive); in assay [13] it was -0.425 (inactive); in [14], -0.414 (inactive); in assay [16], 0.128 (inactive).
Turning to `COC(=O)[C@H](C)NC(=O)CCC1CC(OC(=O)NCc2cccc3ccccc23)CC2(CCCC(COC(=O)NCCc3ccccc3OC)O2)O1` (stereo not given in full), the composite z-score in [1] was -0.629; in assay [2], 0.0902; in assay [3], -0.076; in [4], 0.612; in assay [5], 1.24; in assay [6], 1.15. The composite z-score in [7] was 1.21; in assay [9], 0.573; in assay [10] it was 0.24; in assay [11], 1.37; in assay [15], 2.38; in assay [17] it was -0.0179. Also, the composite z-score in assay [18] amounted to 1.14; in assay [19] it was 0.817; in assay [20], 0.0066. The z-score in [8] is 2.21 (inactive); in assay [12], 0.502 (inactive); in [13], 1.02 (inactive); in assay [14], 2.03 (inactive); in assay [16] it was 0.476 (inactive).
For the molecule `O=C(NN=C1C[C@@H](O)[C@@H](O)[C@@H]2[C@@H]3C(=O)N(Cc4ccc5c(c4)OCO5)C(=O)[C@@H]3CC[C@@H]12)OCc1ccccc1`, the composite z-score is 0.595 in assay [1]; -0.183 in assay [2]; -0.0467 in assay [3]; 0.107 in assay [4]; 0.133 in assay [5]; 0.022 in [6]. In addition, the composite z-score in [7] is -0.17; in [9], 0.312; in assay [10] it was -0.134; in [11], -0.0443; in assay [15], 0.418; in [17], 0.0026. The figures for the composite z-score in [18], in [19] and in assay [20] were -0.0248, -0.142 and -0.0433, respectively. Also, the z-score in [8] is 1.78 (inactive); in [12], 0.186 (inactive); in assay [13], -0.475 (inactive); in [14], -0.4 (inactive); in assay [16], 0.885 (inactive).
Consider `CC(CCC(=O)OC[C@H]1O[C@H](C#Cc2ccccc2)C=C[C@@H]1Oc1ccc(C)cc1)=NOC(C)CN1CCCCc2nc(C)c(C)cc21` (stereo not given in full), for which the composite z-score in assay [1] was -0.172; in assay [2], -0.116; in [3], -0.211; in assay [4], -0.12; in assay [5], -0.565; in assay [6], 0.904. Moreover, the composite z-score in assay [7] is -0.491; in [9] it was -0.697; in assay [10] it was -0.143; in [11] it was 0.479; in [15] it was 0.238; in assay [17], -0.0454. Moreover, the composite z-score in assay [18] was -0.0193; in assay [19], -0.171; in assay [20] it was -0.18. Besides, the z-score in assay [8] was 0.49 (inactive); in assay [12], -0.167 (inactive); in assay [13], -0.324 (inactive); in [14] it was -0.773 (inactive); in [16] it was 0.136 (inactive).
